A selection: hits, their analogues and other compounds. The true share with any hit is near 9.3%.
FMDV antiviral: foot and mouth disease virus antiviral activity | hit rate 1.2% among 410,000 | FMDV antiviral cell-based qHTS | Potency, µM (titrated, usually from 57.9 µM), without a hit: at the top dose activity change, negative = inhibition, actives largely listed as inhibitors; calls by dose curve; tested in HEK293T cells; also: read-out not given here; potency is read from the fitted curve at half-maximal effect; nearly all actives have a fitted effect of over 45% in size
HCMV inh: inhibitors of human cytomegalovirus; hit rate 4.5% among 410,000; activity change, negative = inhibition, % at 57.5 µM; HFF cells, HCMV-luciferase reporter, 72 h; stronger effect = lower value; in the data active = activity change below about -60%; inconclusive = no clear call, values can overlap the other calls; inactive = above about -39%
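Two compound doses tested in HFFs infected with HCMV-luciferase, MOI 1 PFU/cell, 72 h at 37C. Lysate luminescence read with OneGlo; data normalized against buffer-only and 10uM Salinomycin inhibitor controls.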
HCV inh: blocks hepatitis C virus; Huh7.5.1 HCVcc-Cre infection, luciferase reporter, 44 h; Potency, µM (titrated, usually from 41.8 µM), without a hit: top-dose activity change, negative = inhibition, usual class: inhibitors; hit rate 3.4% among 340,000; also: potency is read from the fitted curve at half-maximal effect
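Cells (1,000/well) were plated 4 h before compound, then infected with HCVcc-Cre virus (~0.5 moi). After 44 h further culture, infection was read as luciferase luminescence following a 15 min substrate incubation at room temperature.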
VACV Venus inh: vaccinia inhibition (Venus reporter); AID 720580; hit rate 0.46% among 330,000; Vaccinia virus Venus reporter expression, fluorescence; Potency, µM (titrated, usually from 36.5 µM), for the others: at the top dose activity change, negative = inhibition, hits mostly inhibitors; calls by dose curve; tested in A549 cells; also: potency is read from the fitted curve at half-maximal effect; nearly all actives have a fitted effect of over 30% in size
Sm TGR block: inhibitors of Schistosoma mansoni thioredoxin glutathione reductase | purified TGR, DTNB reduction, TNB absorbance 405 nm | hit rate 3% among 360,000 | Potency, µM (series often up to 114 µM), without a hit: top-dose activity change, negative = inhibition, usual class: inhibitors | Q962Y6 | AID 485364; also: potency is read from the fitted curve at half-maximal effect; nearly all actives have a fitted effect of over 60% in size
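First, TGR (20 nM dispensed) and NADPH were mixed with compound. Second, a 15 min room-temperature incubation followed. Third, further NADPH and then DTNB were added to start the reaction. Finally, TNB absorbance was monitored kinetically.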
VACV mCherry inh: inhibitors of vaccinia virus infection (mCherry reporter signal); Vaccinia virus mCherry reporter infection, fluorescence; Potency, µM (highest dose often 36.5 µM), inactives show at the top dose activity change, negative = inhibition, most hits filed as inhibitors; hit rate 0.63% among 310,000; calls by dose curve; tested in A549 cells; also: potency is read from the fitted curve at half-maximal effect; nearly all actives have a fitted effect of over 35% in size
The depositor's hits bear a star; i = inactive; ? = inconclusive; . = no result given; + = active, no number; [ ] = another dose, or the depositor's remark. Unless noted, calls follow the shape of the dose curve; as a rule, active = well fitted curve in the direction sought with a large enough effect; inconclusive = small, poorly fitted or top-dose-only effect, or another doubt; inactive = no such curve, though single readings can be large; an effect the other way counts as inactive or inconclusive. % is scaled to controls: 0 for no effect and ±100 for the full control effect.

SMILES	FMDV antiviral	HCMV inh	HCV inh	VACV Venus inh	Sm TGR block	VACV mCherry inh
CC(=O)Nc1ccc(C(=O)Nc2cccc(S(=O)(=O)N(C)c3ccccc3)c2)cc1	?	0	?	.	9%	.
Cc1cccc2cc(C#N)c(N3CCN(C)CC3)nc12	-1%	-31	10µM*	.	5%	.
CCc1cccc(C)c1NC(=O)COC(=O)C(NS(=O)(=O)c1ccc(Cl)cc1)C(C)O (configuration not stated)	2%	-37	29%	-4%	-8%	-10%
Cc1c(N=Cc2c(O)n(C)c(=O)[nH]c2=O)c(=O)n(-c2ccccc2)n1C	-7%	35	-3%	.	7%	.
CCN(CC)CCCNC(=O)c1ccc2c(c1)sc1nc(-c3ccc(C)cc3)cn12	11%	.	.	?	5%	?
CC12CCC(=O)C=C1CCC1C2C(O)CC2(C)C1CCC21OCC1=O (configuration not stated)	-5%	-92*	19%	-6%	.	i
CCN1CCN(C(c2ccccc2)c2c(O)cc(C)n(CCOC)c2=O)CC1 (configuration not stated)	-18%	1	.	-8%	4µM*	i
CC(C)[C@H](NC(=O)c1ccccc1)C(=O)Nc1cccc(S(=O)(=O)N2CCOCC2)c1	8%	+	6%	-6%	-13%	i
CCCSc1ccc([C@@H]2[C@@H]3C(=O)N(C)C(=O)[C@@H]3[C@]3(C(=O)OC)CCCN23)cc1OC	-14%	.	?	-21%	20µM*	-25%
Cc1ccc(S(=O)(=O)Nc2ccc3c(c2)nc(CCN2CCN(c4ccccn4)CC2)n3C)cc1	-15%	?	?	.	-8%	.
COc1ccc(NC(=S)NCCc2c[nH]c3ccccc23)cc1	15%	-24	-7%	-22%	4%	-28%
CCC1Oc2ccc(C)cc2N(CC(=O)NCCC2=CCCCC2)C1=O (configuration not stated)	0%	15	?	.	-4%	.
CCc1noc(C)c1C(=O)OCC(=O)Nc1ccc2c(c1)OCO2	0%	-15	-4%	.	.	.
CN(C(=O)COC(=O)c1cccc(S(=O)(=O)N(C)c2ccccc2)c1)C1CCCCC1	?	-12	-16%	.	2%	.
COc1ccc(NC(=O)c2cc(S(=O)(=O)N3CCCC3)cn2C)cc1Cl	0%	22	-2%	-15%	-3%	i
C=CCN1c2ccccc2Sc2cnccc21	?	-68*	.	-3%	.	-4%
COc1ccc(N2C(=O)CC(Nc3ccc(C(=O)O)cc3)C2=O)cc1OC (configuration not stated)	0%	10	7%	.	22µM*	.
Cc1ccc(Cl)cc1N1CCN(C(=O)Cn2nc(C)n3c(cc4sccc43)c2=O)CC1	?	27	.	-18%	-7%	-16%
O=C1c2cccc3cccc(c23)C(=O)N1CC1CCN(CC(O)COc2ccc3ccccc3c2)CC1 (configuration not stated)	?	-19	7.9µM*	.	-26%	.
COC(=O)c1cc(NC(=O)C(C)c2ccc(CC(C)C)cc2)ccc1O (configuration not stated)	-5%	-79*	11µM*	-8%	0%	?
N#CC1=C(N)Oc2n[nH]c(-c3cccs3)c2C1c1ccco1 (configuration not stated)	-10%	36	-11%	11%	32µM*	.
Nc1nc2c(nc(Br)n2C2CC(O)C(CO)O2)c(=O)[nH]1 (configuration not stated)	-7%	.	.	0%	.	i
CCOc1cc(CN2CCN(c3cccc(C(F)(F)F)c3)CC2)ccc1OC	.	31	-25%	-12%	0%	-21%
COc1cc(-c2nc(-c3ccc(NC(=O)c4ccc5c(c4)OCO5)cc3)no2)cc(OC)c1OC	-24%	60	?	-15%	-4%	-18%
COc1cc2c(c(OC)c1OC)-c1c(cc(OC)c(OC)c1OC)C[C@H](C)[C@H](C)C2	-17%	-63*	21%[8.37 µM]	-17%	10%	?
SMILES	FMDV antiviral	HCMV inh	HCV inh	VACV Venus inh	Sm TGR block	VACV mCherry inh
CC(=O)Nc1c([N+](=O)[O-])cc(C)c(Cl)c1[N+](=O)[O-]	-13%	-77*	4%	-27%	-31%	?
COc1ccc(CNC(=O)COC(=O)CCOc2ccc(C)cc2)cc1	-23%	20	20%	-11%	1%	-5%
Cn1cnnc1SCC(=O)c1cc2ccccc2o1	14%	?	3%	.	-28%	.
CCc1ccc(NC(=O)[C@H](C)NC(=O)C2CCN(C(=O)[C@@H](N)Cc3ccccc3)CC2)cc1	10%	.	-3%	-3%	0%	9%
CN(C)CCN(C(=O)c1ccc(N2C(=O)CCC2=O)cc1)c1nc2cc3c(cc2s1)OCCO3	.	74	.	.	35µM*	.
Cc1ccn2cc(-c3ccc(NS(=O)(=O)c4ccccc4)cc3)nc2c1	11%	57	11µM*	-23%	5%	-25%
O=S(=O)(c1ccccc1)N1CCN=C1SCc1cccnc1	-1%	-40	11%	-18%	-12%	i
Nc1ncnc2c1ncn2[C@@H]1O[C@H](CO)[C@@H](O)[C@H]1O	-22%	52	?	0%	1%	-12%
O=C(Nc1cccnc1)OCc1ccccc1	45%	25	15%	-5%	0%	i
C[C@H](CO)N1C[C@H](C)[C@@H](CN(C)S(=O)(=O)c2ccc(F)cc2)Oc2ccc(NC(=O)Nc3ccc(C(F)(F)F)cc3)cc2C1=O	?	-15	32µM*	?	.	?
CCc1ccccc1NC(=O)CSc1nc(-c2cccc(Cl)c2)nc2c1Cc1c(CO)cnc(C)c1O2	-4%	3	.	-9%	-22%	-3%
O=C(Nc1ccc2c(c1)OCCO2)C1CCCN(S(=O)(=O)c2cccc3nsnc23)C1 (configuration not stated)	.	-77*	?	-8%	-26%	-12%
O=C(c1ccc(Cn2cc(Cl)c([N+](=O)[O-])n2)cc1)N1CCN(Cc2ccccc2)CC1	?	-3	11µM*	.	-27%	.
O=C1OCc2cc(NS(=O)(=O)c3cccs3)ccc21	.	-63*	5%	-5%	0%	-12%
C=CCNc1nc(NCCN2CCOCC2)nc(OC)n1	-23%	28	-6%	-16%	2%	.
Cc1ccc2oc(=O)c3cnn(CC(=O)N4CCN(c5cccc(C(F)(F)F)c5)CC4)c3c2c1	?	9	.	-10%	-2%	-6%
COc1cc2c(c(OC)c1OC)-c1c(cc3c(c1O)OCO3)C[C@@H](C)[C@@H](C)C2	?	?	-29%	-28%	13%	?
Cc1cc(C)n(-c2nc(C)nc(N)n2)n1	-2%	-1	3%	-10%	0%	i
COc1ccccc1OCc1nnc(SCCN2CCOCC2)o1	-14%	0	5%	.	-30%	.
Cc1ccc(NC(=O)CCC(=O)N/N=C/c2ccccc2O)cc1	15%	3	-28%	.	10%	.
CC1(C)C(=O)NC2=C1C(=O)C(=O)c1ccccc12	14µM*	.	.	.	.	.

Screens as filed in PubChem.
